From PubChem
This is a sample that favours compounds with a hit; in the whole collection about 8% have one here.
Marburg entry inh = blocks Marburg virus binding to or entry into cells | AID 540276 | Marburg virus pseudotyped entry inhibition, cell reporter | actives 1.8% (n = 300,000) | Potency, µM (top dose mostly 37.8 µM), inactives show top-dose activity change, negative = inhibition, actives largely listed as inhibitors; calls by dose curve; tested in HEK293 cells; further: potency means the concentration at half of the fitted maximal effect; on the % scale 0 is the no-effect control and ±100 the full control effect
SARS PLpro yeast = blocks SARS-CoV papain-like protease in a yeast assay; AID 485353; S. cerevisiae expressing SARS-CoV PLpro, growth rescue; actives 0.19% (n = 330,000); Potency, µM (highest dose often 32.9 µM), for the others: at the highest dose activity, positive = growth rescue, actives largely listed as activators; calls by dose curve; further: potency means the concentration at half of the fitted maximal effect; 0% is about no effect; nearly all actives have a fitted effect of over 55% in size
HCV inh = HCV inhibition; Huh7.5.1 HCVcc-Cre infection, luciferase reporter, 44 h; Potency, µM (doses to about 41.8 µM), for inactives: at the top dose activity change, negative = inhibition, usual class: inhibitors; actives 3.4% (n = 340,000); active means well fitted inhibition curve with a large enough effect; inconclusive means small, poorly fitted or top-dose-only effect, or another doubt; inactive means no such curve, though single readings can be large or run the other way; further: potency means the concentration at half of the fitted maximal effect; on the % scale 0 is the no-effect control and ±100 the full control effect
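HCVcc-Cre virus at an moi near 0.5 was added right after compound to cells cultured 4 h from seeding (1,000 cells/well). Luciferase activity was determined 44 h later, 15 min after substrate addition at RT.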
FMDV antiviral = blocks foot and mouth disease virus; FMDV antiviral cell-based qHTS; actives 1.2% (n = 410,000); Potency, µM (series often up to 57.9 µM), for inactives: at the top dose activity change, negative = inhibition, usual class: inhibitors; calls by dose curve; tested in HEK293T cells; further: read-out not given here; potency means the concentration at half of the fitted maximal effect; on the % scale 0 is the no-effect control and ±100 the full control effect; nearly all actives have a fitted effect of over 45% in size
HCMV antiviral = human cytomegalovirus inhibition | activity change, negative = inhibition, % at 57.5 µM | HFF cells, HCMV-luciferase reporter, 72 h; stronger effect = lower value | AID 1259415 | actives 4.5% (n = 410,000); in the data active means activity change below about -60%; inconclusive means no clear call, values can overlap the other calls; inactive means above about -39%; further: on the % scale 0 is the no-effect control and ±100 the full control effect
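Human foreskin fibroblasts infected with luciferase-reporter HCMV at MOI 1 PFU/cell, compounds at two doses. Luciferase measured 72 h post infection; normalized to buffer-only basal and Salinomycin (10uM) controls.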
LASV entry inh = inhibitors of Lassa virus binding or cell entry. AID 540256. actives 1.2% (n = 300,000). Lassa virus pseudotype entry inhibition, cell reporter. Potency, µM (titrated, usually from 37.9 µM), for inactives: at the top dose activity change, negative = inhibition, hits mostly inhibitors; calls by dose curve; tested in HEK293 cells; further: potency means the concentration at half of the fitted maximal effect; on the % scale 0 is the no-effect control and ±100 the full control effect; nearly all actives have a fitted effect of over 50% in size
Numbers without * were called inactive; [ ] = dose if it differs, or a comment.

CN(C)CCNC(=O)c1cccc2[nH]c(-c3ccncc3)nc12 was read as Marburg entry inh inconclusive, HCV inh inconclusive, FMDV antiviral 3.3%, HCMV antiviral -99.9* and LASV entry inh inconclusive.
Screening CN1C(=O)c2ccccc2Sc2ccc(NC(=O)N3CCOCC3)cc21 returned Marburg entry inh inconclusive, SARS PLpro yeast 4.3%, HCV inh -4.8%, FMDV antiviral -7.6%, HCMV antiviral 32.8 and LASV entry inh inconclusive.
`COc1ccc(OC)c(-c2cc(C3CCN(c4cc(Cl)nc(N)n4)CC3)[nH]n2)c1` gave Marburg entry inh inconclusive, SARS PLpro yeast -11.0%, HCV inh inconclusive, FMDV antiviral 17.8µM*, HCMV antiviral -88.5* and LASV entry inh inconclusive.
Cc1cc(/C=C(\C#N)c2nc3ccccc3[nH]2)c(C)n1C was read as Marburg entry inh inconclusive, SARS PLpro yeast -11.9%, HCV inh inconclusive, FMDV antiviral 1.8%, HCMV antiviral 74.0 and LASV entry inh 10µM*.
COc1ccccc1C(=O)Nc1c(C(=O)Nc2cc(Cl)ccc2C)sc2nc(C)cc(C)c12 was read as Marburg entry inh inconclusive, FMDV antiviral -0.2%, HCMV antiviral -101.9* and LASV entry inh -0.4%[46.1 µM].
`O=[N+]([O-])c1ccc2c(c1)c1ccccc1n2CCO` gave Marburg entry inh -17.6%[14.2 µM], SARS PLpro yeast -1.3%, HCV inh -34.7%, FMDV antiviral -12.6%, HCMV antiviral -10.6 and LASV entry inh 2.6%.
For CCOc1ccccc1NC(=O)c1nc(S(=O)(=O)Cc2ccccc2)ncc1Cl the results were SARS PLpro yeast -1.0%, HCV inh inconclusive, FMDV antiviral 31.6µM* and HCMV antiviral -108.7*.
For O=C(OCn1nnc2ccccc2c1=O)c1cccnc1 the results were Marburg entry inh 3.0%, SARS PLpro yeast -14.1%, HCV inh 27.1%, FMDV antiviral 3.0%, HCMV antiviral 21.8 and LASV entry inh 0.2%.
CC(C)CC(=O)N1c2nc(C(C)C)nn2C2(CCCCC2)[C@@H]2CCCC[C@@H]21 was read as Marburg entry inh 13.1%[46.1 µM], FMDV antiviral 0.0%, HCMV antiviral 40.3 and LASV entry inh 9.2%[46.1 µM].
Screening Cc1ccc(S(=O)(=O)c2nnn3c2nc(NCc2ccc4c(c2)OCO4)c2sccc23)cc1C returned FMDV antiviral -22.3%, HCMV antiviral 0.4 and LASV entry inh 4.9%[46.1 µM].
O=C(O)CCCn1cc(NC(=O)COc2ccc(F)cc2F)cn1 was read as Marburg entry inh 13.7%, SARS PLpro yeast 0.0%, FMDV antiviral 3.7%, HCMV antiviral 3.8 and LASV entry inh 1.2%.
`COc1cccc([C@H]2/C(=C(\O)c3ccc(C)cc3)C(=O)C(=O)N2Cc2ccco2)c1` gave Marburg entry inh 20.6%[46.1 µM].
`CC(c1ccccc1C(O)(c1ccccc1)c1ccccc1)N(C)C` (stereo not given) gave Marburg entry inh -6.8%, SARS PLpro yeast 3.2%, HCV inh 6.3%, FMDV antiviral -13.7%, HCMV antiviral -68.8* and LASV entry inh -17.1%.
For CCOc1ccccc1NC(=O)CSC1=NN2CCCC(=O)N=C2S1 the results were Marburg entry inh inconclusive, SARS PLpro yeast 0.0%, HCV inh -25.1%, FMDV antiviral -12.6%, HCMV antiviral -80.5* and LASV entry inh -42.1%[46.1 µM].
Screening COc1cccc(NC(=O)c2sc3nc(C)c(C(=O)Nc4ccc(C)cc4C)c(-c4ccc(Br)cc4)c3c2N)c1 returned Marburg entry inh inconclusive, FMDV antiviral 1.1%, HCMV antiviral 7.7 and LASV entry inh 11.9%[46.1 µM].
For O=C1CCN(Cc2cccc(C(F)(F)F)c2)CCN1Cc1ccccn1 the results were FMDV antiviral -10.5%.
`O=C(CNc1cccc(C(F)(F)F)c1)Nc1cccc(S(=O)(=O)N2CCCC2)c1` gave SARS PLpro yeast 7.1%, HCV inh 11.2µM*, FMDV antiviral -20.9% and HCMV antiviral inconclusive.
